Laboratory results reported in the supplement of paper PMC13380429.

Tested on: Vero E6 infected with SARS-CoV-2
Assay: inhibition of SARS-CoV-2 cytopathic effect; higher = more antiviral protection, active = above 15
Details: 48 h

Measured: inhibition of SARS-CoV-2 cytopathic effect

O=c1[nH]c2ccccc2c(=O)n1CCCN1CCN(c2ccccc2)CC1 [pelanserin]
inactive: 1 nM 0.03% | 8.33 nM 1.75% | 100 nM -0.08% | 833.33 nM 1.18% | 10000 nM 0.03%

C/C(=N\NC(=S)N1CCC1)c1ccccn1
active: 10000 nM 20.1%
inactive: 1 nM 0.2% | 8.33 nM 0.91% | 100 nM 2.65% | 833.33 nM -1.1%

Cc1cc(CC(C)CC(C)(C)C)n(O)c(=O)c1 (stereo not given) [piroctone-olamine]
inactive: 1 nM -1.12% | 8.33 nM 3.7% | 100 nM 3.23% | 833.33 nM 1.26% | 10000 nM -1.5%

C=C1C(=O)O[C@@H]2C[C@@]3(C)CCC[C@H](C)C3=C[C@H]12 [alantolactone]
inactive: 1 nM -2.07% | 8.33 nM -0.06% | 100 nM -2.01% | 833.33 nM 1.03% | 10000 nM 12.6%

COc1ccc(-n2[nH]c3c4c(ncc3c2=O)CCCCC4)cc1
inactive: 1 nM 0.69% | 8.33 nM 0.11% | 100 nM -0.83% | 833.33 nM 1.15% | 10000 nM -1.86%

N#Cc1c(N)nc(SCc2ncc[nH]2)c(C#N)c1-c1ccc(O)cc1
inactive: 1 nM -0.59% | 8.33 nM -2.41% | 100 nM 1.83% | 833.33 nM -3.13% | 10000 nM 0.18%

CNCC(O)c1ccc(OC(=O)C(C)(C)C)c(OC(=O)C(C)(C)C)c1 (stereo not given) [dipivefrine]
inactive: 1 nM 0.87% | 8.33 nM 3.76% | 100 nM 1.77% | 833.33 nM 1.42% | 10000 nM 0.56%

O=C(O)COc1cccc(CN(Cc2ccc(-n3cccn3)cc2)S(=O)(=O)c2cccnc2)c1 [taprenepag]
inactive: 1 nM 0.31% | 8.33 nM -1.59% | 100 nM -0.6% | 833.33 nM -0.14% | 10000 nM 0.98%

Cc1cc(C(N)=O)ccc1-n1c(CCC(=O)O)ccc1-c1ccc(-n2ccnc2)cc1
inactive: 1 nM -3.46% | 8.33 nM 2.86% | 100 nM 2.45% | 833.33 nM -1.56% | 10000 nM -2.98%

COc1ccc(-c2coc3cc(O)cc(O)c3c2=O)cc1 [4-methylgenistein]
inactive: 1 nM -1.18% | 8.33 nM -0.05% | 100 nM 0.18% | 833.33 nM -1.7% | 10000 nM 2.29%

Nc1nc(/C(=C/CC(=O)O)C(=O)N[C@@H]2C(=O)N3C(C(=O)O)=CCS[C@H]23)cs1 [ceftibuten]
inactive: 1 nM 0.43% | 8.33 nM 2.3% | 100 nM 2.51% | 833.33 nM 2.04% | 10000 nM 1.92%

Cn1cnnc1Sc1c([N+](=O)[O-])ncn1C
inactive: 1 nM 3.11% | 8.33 nM 1.9% | 100 nM 2.13% | 833.33 nM 5% | 10000 nM 2.84%

CC(C)(OCc1nn(Cc2ccccc2)c2ccccc12)C(=O)O [bindarit]
inactive: 1 nM -0.08% | 8.33 nM -0.77% | 100 nM 0.47% | 833.33 nM -2.78% | 10000 nM -0.8%

C=CCN1C[C@H](C)N([C@H](c2ccc(C(=O)N(CC)CC)cc2)c2cccc(OC)c2)C[C@H]1C
inactive: 1 nM -0.66% | 8.33 nM 1.28% | 100 nM 1.71% | 833.33 nM -0.17% | 10000 nM -1.85%

N#Cc1cccc(-c2c[nH]c3ncnc(N4CCOCC4)c23)c1
inactive: 1 nM -1.16% | 8.33 nM -0.52% | 100 nM -2.71% | 833.33 nM -0.07% | 10000 nM -2.14%

CC/C(=C(/CC)c1ccc(O)cc1)c1ccc(O)cc1 [diethylstilbestrol]
inactive: 1 nM -1.15% | 8.33 nM -2.29% | 100 nM -2.18% | 833.33 nM 3.59% | 10000 nM 6.76%

CC1CCN(C(c2ccc(F)cc2)c2ccc(C(C)C(=O)O)cc2-c2ccc(C(F)(F)F)cc2)CC1 (stereo not given)
inactive: 1 nM 3.01% | 8.33 nM -0.54% | 100 nM -0.83% | 833.33 nM -0.11% | 10000 nM -6.62%

O=C1OC(c2ccc(O)cc2)(c2ccc(O)cc2)c2ccccc21 [phenolphthalein]
inactive: 1 nM -1.78% | 8.33 nM 2.66% | 100 nM -1.09% | 833.33 nM -0.27% | 10000 nM 0.56%

O=C(NCCN1CCOCC1)c1ccc(Cl)cc1 [moclobemide]
inactive: 1 nM 1.23% | 8.33 nM 2.39% | 100 nM 0.11% | 833.33 nM -2.19% | 10000 nM -0.2%

NC(=O)c1[nH]cnc1O
inactive: 1 nM 0.65% | 8.33 nM 1.77% | 100 nM 0.2% | 833.33 nM -1.72% | 10000 nM 3.24%

CN(C)CCCN1c2ccccc2Sc2ccc(Cl)cc21 [chlorpromazine]
inactive: 1 nM -0.39% | 8.33 nM 2.71% | 100 nM 1.5% | 833.33 nM 2.32% | 10000 nM 7.04%

CCCc1ncc(C[n+]2ccccc2C)c(N)n1 [amprolium]
inactive: 1 nM 7.17% | 8.33 nM 1.36% | 100 nM 4.43% | 833.33 nM -0.09% | 10000 nM 0.03%

CCOc1ccc(NC(C)=O)cc1 [phenacetin]
inactive: 1 nM 0.72% | 8.33 nM -3.1% | 100 nM 1.64% | 833.33 nM 0.87% | 10000 nM 0.81%

Oc1c(Cl)cc(Cl)cc1Sc1cc(Cl)cc(Cl)c1O [bithionol]
inactive: 1 nM 0.29% | 8.33 nM 0.59% | 100 nM -0.92% | 833.33 nM -0.55% | 10000 nM 2.32%

N.N.[Cl][Pt][Cl] [cisplatin]
inactive: 1 nM 1.16% | 8.33 nM 0.86% | 100 nM 0.61% | 833.33 nM 3.21% | 10000 nM 1.76%

COc1ccc(C(=O)N2CCCc3cc(C4=NNC(=O)SC4C)ccc32)cc1OC (stereo not given)
inactive: 1 nM -1.28% | 8.33 nM 2.27% | 100 nM 0.07% | 833.33 nM 0.74% | 10000 nM 4.36%

CCn1cc(C(=O)O)c(=O)c2ccc(-c3ccncc3)cc21 [rosoxacin]
inactive: 1 nM -1.03% | 8.33 nM -0.12% | 100 nM -1.66% | 833.33 nM -2.14% | 10000 nM 3.73%

Clc1ccc(C(Cn2ccnc2)OCc2c(Cl)cccc2Cl)c(Cl)c1 (stereo not given) [isoconazole]
inactive: 1 nM 0.43% | 8.33 nM 0.08% | 100 nM 1.75% | 833.33 nM 1.3% | 10000 nM -2.37%

C=C(C)[C@@H]1CC[C@]2(CO)CC[C@]3(C)[C@H](CC[C@@H]4[C@@]5(C)CC[C@H](O)C(C)(C)[C@@H]5CC[C@]43C)[C@@H]12
inactive: 1 nM -5.94% | 8.33 nM -10.1% | 100 nM -7.13% | 833.33 nM -9.2% | 10000 nM -12.6%

CN(CCOc1ccc(NS(C)(=O)=O)cc1)CCc1ccc(NS(C)(=O)=O)cc1 [dofetilide]
inactive: 1 nM -2.98% | 8.33 nM -1.43% | 100 nM -1.55% | 833.33 nM -0.28% | 10000 nM -0.36%

CC(C)[C@H](O)C(=O)N[C@@H](C)C(=O)N[C@@H]1C(=O)N(C)CCc2ccccc21 [semagacestat]
inactive: 1 nM -0.47% | 8.33 nM 3.54% | 100 nM -1.88% | 833.33 nM -1.76% | 10000 nM -3.08%

CC(C)c1nnc(-c2ccc(-c3ccccc3)nc2)n1-c1cccc2nonc12
inactive: 1 nM -5.81% | 8.33 nM -4.31% | 100 nM -0.24% | 833.33 nM 0.55% | 10000 nM -1.7%

C[C@@H](CN)CC(=O)O [3-methyl-GABA]
inactive: 1 nM 0.49% | 8.33 nM 0.52% | 100 nM 1.28% | 833.33 nM 1.08% | 10000 nM -0.34%

CC(C)[C@@H](C)/C=C/[C@@H](C)[C@H]1CC[C@H]2C3=CC=C4C[C@@H](O)CC[C@]4(C)[C@H]3CC[C@]12C [ergosterol]
inactive: 1 nM -3.22% | 8.33 nM 1.48% | 100 nM 0.86% | 833.33 nM 2.74% | 10000 nM 2.85%

N[C@H]1CC[C@H](N[C@@H]2C[C@H]2c2ccccc2)CC1
inactive: 1 nM -0.96% | 8.33 nM 2.24% | 100 nM 1.16% | 833.33 nM 1.11% | 10000 nM 1.79%

Cn1ncc(Cl)c1-c1cc(C(=O)N[C@H](CN)Cc2cccc(F)c2)sc1Cl
inactive: 1 nM 0.2% | 8.33 nM -1.05% | 100 nM -0.95% | 833.33 nM -0.24% | 10000 nM -2.44%

Nc1nc2c(cnn2CCc2ccccc2)c2nc(-c3ccco3)nn12
inactive: 1 nM 1.74% | 8.33 nM 1.86% | 100 nM -4.65% | 833.33 nM -2.26% | 10000 nM -2.96%

CSCC[C@H](NC(=O)[C@H](CC(C)C)NC(=O)[C@@H](Cc1c[nH]c2ccccc12)NC(=O)[C@H](Cc1ccccc1)N(C)C(=O)[C@@H](Cc1c[nH]c2ccccc12)NC(=O)[C@@H](N)CCCNC(=N)N)C(N)=O [antagonist-g]
inactive: 1 nM 2.09% | 8.33 nM 0.43% | 100 nM -0.05% | 833.33 nM 1.24% | 10000 nM -1.09%

CC1=C(CC(=O)O)c2cc(F)ccc2/C1=C\c1ccc(S(C)(=O)=O)cc1 [exisulind]
inactive: 1 nM -5.21% | 8.33 nM -2.14% | 100 nM -3.65% | 833.33 nM 0.09% | 10000 nM -2.3%

O=S(=O)(O)c1ccc2[nH]c(-c3ccccc3)nc2c1 [phenylbenzimidazole-sulfonic-acid]
inactive: 1 nM -0.84% | 8.33 nM 2.98% | 100 nM 1.91% | 833.33 nM 4.9% | 10000 nM -7.89%
